In PubChem BioAssay (Tox21) one finds Potency and activity change, positive = activation data, which are given here for 7 molecules.

A short description of assay [1]: qHTS assay to identify small molecule antagonists of the estrogen related receptor (ERR) signaling pathway from Tox21 library - cell viability counter screen (AID 1224834). Note: nearly all actives have a fitted effect of over 30% in size. Note: potency is the fitted concentration of half-maximal effect. The gist of the method: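 Fluorescence from CellTiter-Fluor gives the viability read-out, taken 30 min after reagent addition. Before that, ERR cells seeded 6 h earlier were incubated with compounds for 17.5 h at 37 C.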
Background: In qHTS, concentration-response curves come from the screen itself.

Assay [2] deals with Luciferin 4-monooxygenase (Photinus pyralis) (UniProt P08659). Put plainly: qHTS assay to identify small molecule inhibitors of firefly luciferase (AID 1224835). Note: nearly all actives have a fitted effect of over 25% in size. Note: potency is the fitted concentration of half-maximal effect. The gist of the method:
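Quantitative HTS format; KM concentrations of both substrates. Purified P. pyralis FLuc activity quantified from luminescence images.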

Assay [3] is described as follows: qHTS assay to identify small molecule agonists of the constitutive androstane receptor (CAR) signaling pathway - cell viability counter screen (AID 1224836). Note: nearly all actives have a fitted effect of over 45% in size. Note: potency is the fitted concentration of half-maximal effect. The gist of the method:
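Cell viability multiplexed with the CAR agonist screen: CellTiter-Fluor fluorescence after 23 hr at 37 C. HepG2-CYP2B6-hCAR cells got compounds at 15 concentrations with PK11195 at 0.75 uM final.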

Assay [4] can be described thus: qHTS assay to identify small molecule antagonists of the constitutive androstane receptor (CAR) signaling pathway - cell viability counter screen (AID 1224837). Note: nearly all actives have a fitted effect of over 45% in size. Note: potency is the fitted concentration of half-maximal effect. The gist of the method:
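HepG2-CYP2B6-hCAR cells, 2500/well, 4 hr pre-incubation; compound titration, 15 conc.; CITCO 50 nM final; 23 hr, 37 C/5% CO2; CellTiter-Fluor, fluorescence intensity.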

Assay [5] concerns the target Nuclear receptor subfamily 1 group I member 3 (Homo sapiens) (UniProt Q14994). As to the kind of experiment: qHTS assay to identify small molecule antagonists of the constitutive androstane receptor (CAR) signaling pathway (AID 1224838).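 Note: HepG2 cells stably expressing hCAR with CYP2B6 luciferase reporter stimulated by CITCO; nearly all actives have a fitted effect of over 40% in size.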 Note: potency is the fitted concentration of half-maximal effect. The gist of the method:
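HepG2-CYP2B6-hCAR cells; 4 h pre-incubation; cpd (15 conc) + CITCO 50 nM final; 24 h, 37 C/5% CO2; ONE-Glo, luminescence.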

Assay [6] shares this target. Put plainly: qHTS assay to identify small molecule agonists of the constitutive androstane receptor (CAR) signaling pathway (AID 1224839).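 Note: HepG2 cells stably carrying human CAR and a CYP2B6 luciferase reporter; nearly all actives have a fitted effect of over 15% in size.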 The gist of the method: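 Luminescent ONE-Glo read-out after 24 hr, 37 C exposure of double-stable HepG2-CYP2B6-hCAR reporter cells to a 15-point compound series, in the presence of 0.75 uM PK11195 (final).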
A short description of assay [7]: qHTS assay to identify small molecule antagonists of the estrogen related receptor signaling pathway with the pleiotropic PPARgamma coactivator (PGC) from Tox21 10K library - cell viability counter screen (AID 1224840; active = well fitted cell-killing curve with a large enough effect in the repeat runs, not every such curve was filed as active; note: nearly all actives have a fitted effect of over 40% in size; note: potency is the fitted concentration of half-maximal effect). The gist of the method: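 PGC/ERR cells, 2,000/well; 6 h pre-incubation 37 C/5% CO2; cpd in DMSO via pin tool; 17.5 h 37 C; CellTiter-Fluor, 30 min; fluorescence.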

The nature of assay [8]: qHTS assay to identify small molecule antagonists of the estrogen related receptor signaling pathway with the pleiotropic PPARgamma coactivator (PGC) from Tox21 10K library (AID 1224841; call rule not given here; note: actives are mostly falling curves and most rising ones were filed inactive; nearly all actives have a fitted effect of over 50% in size). A digest of the protocol:
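PGC/ERR cell line, 2,000 cells/well; 6 h pre-incubation 37 C/5% CO2; compounds (DMSO) pinned in; 18 h, 37 C; One-Glo, 30 min RT; luminescence.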

The nature of assay [9]: qHTS assay to identify small molecule agonists of the estrogen related receptor signaling pathway with the pleiotropic PPARgamma coactivator (PGC) from Tox21 10K library (AID 1224842). Note: nearly all actives have a fitted effect of over 15% in size. The gist of the method: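 PGC/ERR reporter cells (NTP line) were seeded 2,000 per well, rested 6 h at 37 C/5% CO2, then pin-dosed with compounds in DMSO for 18 h at 37 C; luciferase read by One-Glo luminescence after 30 min at room temperature.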

In assay [10] the target is Thyrotropin receptor (Homo sapiens) (UniProt P16473). Put plainly: qHTS assay to identify small molecule agonists of the thyroid stimulating hormone receptor (TSHR) signaling pathway (AID 1224843; calls by dose curve; note: nearly all actives have a fitted effect of over 45% in size). The gist of the method: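 Cell line HEK293 with TSHR; density 800/well. Exposure 30 min RT. Readout HTRF cAMP (cAMP-d2/anti-cAMP-cryptate), 1 h RT before reading.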
Assay [11] in a line: qHTS assay to identify small molecule agonists of the hypoxia (HIF-1) signaling pathway - cell viability counter screen (AID 1224844; calls by dose curve; note: nearly all actives have a fitted effect of over 50% in size; note: potency is the fitted concentration of half-maximal effect). The gist of the method: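 ME-180 HRE-bla cells, 2,000/well, 0.5% dialyzed FBS; 5 hr settle, 17 hr compound at 37C/5% CO2; CCF4-AM reporter read first, then CellTiter-Glo luminescence after 30 min RT.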
The nature of assay [12]: qHTS assay to identify small molecule agonists of H2AX (AID 1224845; active = well fitted activation curve with a large enough effect in the signal ratio in the repeat runs, not every such curve was filed as active; the % refers to the signal ratio). The gist of the method: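 Wild-type CHO-K1 cells plated overnight, then exposed 3 hr at 37C to compounds at 15 concentrations (0.76% DMSO). Lysed, then HTRF anti-pH2AX(S139)-cryptate/anti-H2AX-d2 detection after 24 hr at room temperature; emissions 665 and 620 nm.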
Assay [13] can be described thus: qHTS assay to identify small molecule agonists of the hypoxia (HIF-1) signaling pathway (AID 1224846; active = well fitted activation curve with a large enough effect in the signal ratio in the repeat runs, not every such curve was filed as active; the % refers to the signal ratio). The gist of the method: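 Cell line: CellSensor HRE-bla ME-180; 2,000 cells/well; 0.5% dialyzed FBS; 5 h preincubation; DMSO compound pin transfer; 17 h, 37C, 5% CO2; CCF4-AM added; bla FRET signal scored for activation.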
A short description of assay [14]: qHTS assay to identify small molecule agonists of H2AX - cell viability counter screen (AID 1224847; calls by dose curve; note: nearly all actives have a fitted effect of over 30% in size; note: potency is the fitted concentration of half-maximal effect). The gist of the method: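 Counter-screen for viability: CellTiter-Glo ATP luminescence read after 3 h compound treatment (15-point titration, 0.76% DMSO final) of CHO-K1 cells at 37C, with 30 min room-temperature reagent incubation.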
Assay [15] in a line: qHTS assay to identify small molecule antagonists of the estrogen related receptor (ERR) signaling pathway from Tox21 library (AID 1224848). Note: nearly all actives have a fitted effect of over 50% in size. Note: potency is the fitted concentration of half-maximal effect. A digest of the protocol:
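Screening used an ERR reporter line supplied by NTP, exposed for 18 h at 37 C to library compounds delivered in DMSO. Signal was luciferase luminescence developed with ONE-Glo at room temperature for 30 min.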

Assay [16] can be described thus: qHTS assay to identify small molecule agonists of the estrogen related receptor (ERR) signaling pathway from Tox21 library (AID 1224849; calls by dose curve; note: nearly all actives have a fitted effect of over 15% in size). The note with it: ERR reporter cell line, ONE-Glo luciferase, 18 h. The gist of the method:
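ERR cells, 6 h pre-incubation 37 C/5% CO2; cpd in DMSO pinned; 18 h 37 C; ONE-Glo added, 30 min RT; luminescence read. Agonist mode, qHTS.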

Assay [17] can be described thus: qHTS RealTime-Glo MT Cell Viability Assay in HepG2 cells - 24 hour (AID 1224867). Note: nearly all actives have a fitted effect of over 50% in size. Note: potency is the fitted concentration of half-maximal effect. A digest of the protocol:
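Tox21 10K library screened in qHTS format on HepG2 cells carrying RealTime-Glo reagents. Compounds were added after a 5 h preincubation, and the luminescent signal from continuous culture was measured repeatedly during 40 h treatment.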

Assay [18] can be described thus: qHTS RealTime-Glo MT Cell Viability Assay in HEK293 cells - 32 hour (AID 1224868). Note: nearly all actives have a fitted effect of over 50% in size. Note: potency is the fitted concentration of half-maximal effect. A digest of the protocol:
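Luminescence generated by NanoLuc from substrate produced by living HEK293 cells served as the viability signal. Each value reflects the reading at its stated time point during continuous 40 h compound exposure at 37 C.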

Assay [19] can be described thus: qHTS RealTime-Glo MT Cell Viability Assay in HepG2 cells - 40 hour (AID 1224870). Note: nearly all actives have a fitted effect of over 50% in size. A digest of the protocol:
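HepG2 cells mixed with RealTime-Glo MT reagents (NanoLuc plus cell-permeant prosubstrate) were seeded at 600 cells/well, incubated 5 h at 37 C/5% CO2, then pinned with compounds in DMSO; nonlytic luminescence tracked viability during 40 h treatment.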

Assay [20] can be described thus: A CellTox Green Cytotoxicity Assay to monitor cytotoxicity in HEK293 cells - 0 hour (AID 1224869). Note: nearly all actives have a fitted effect of over 50% in size. A digest of the protocol:
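Nonlytic real-time cytotoxicity: HEK293 + CellTox Green reagent plated, 5 h preincubation, pintool compound addition (23 nL in DMSO), 37 C for 40 h, fluorescence measured at successive time points.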

Values joined by “and” are separate entries in the source; they are usually repeats but may differ in a detail not shown here. Identical values can stand only once. Inconclusive results are not listed. More than one record can exist for a structure, and the calls need not agree. Active and inactive are the calls of the source. Unless noted, calls come from the whole dose curve; as a rule, active = well fitted curve in the direction sought with a large enough effect in the repeat runs; inconclusive = weak or mixed curves; inactive = no such curve, though single readings can be large; an effect the other way counts as inactive or inconclusive.
% is set by controls: 0 for no effect and ±100 for the full control effect.

Chain of Thyrotropin receptor (Homo sapiens) (P16473 whole entry, looked up): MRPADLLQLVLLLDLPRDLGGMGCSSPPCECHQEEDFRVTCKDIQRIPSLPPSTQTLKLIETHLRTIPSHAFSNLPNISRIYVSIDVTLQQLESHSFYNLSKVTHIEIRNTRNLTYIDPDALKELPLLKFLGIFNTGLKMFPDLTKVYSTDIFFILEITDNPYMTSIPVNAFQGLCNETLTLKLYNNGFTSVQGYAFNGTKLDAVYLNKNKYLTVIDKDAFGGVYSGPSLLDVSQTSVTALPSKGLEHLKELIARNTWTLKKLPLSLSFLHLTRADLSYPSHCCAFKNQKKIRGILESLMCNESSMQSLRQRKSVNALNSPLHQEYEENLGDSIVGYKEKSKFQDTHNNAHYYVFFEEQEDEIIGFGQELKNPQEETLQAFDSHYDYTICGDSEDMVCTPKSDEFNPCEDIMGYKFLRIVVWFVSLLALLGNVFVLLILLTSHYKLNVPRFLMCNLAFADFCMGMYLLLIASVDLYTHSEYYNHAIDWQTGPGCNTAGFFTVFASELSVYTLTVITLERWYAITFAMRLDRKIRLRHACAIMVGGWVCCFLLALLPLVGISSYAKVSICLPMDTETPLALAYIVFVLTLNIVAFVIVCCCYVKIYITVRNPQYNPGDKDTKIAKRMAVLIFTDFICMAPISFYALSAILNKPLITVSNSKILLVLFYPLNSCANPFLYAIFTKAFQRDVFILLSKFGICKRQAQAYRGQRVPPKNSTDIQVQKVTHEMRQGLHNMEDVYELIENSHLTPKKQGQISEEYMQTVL
Chain of Nuclear receptor subfamily 1 group I member 3 (Homo sapiens) (Q14994 whole entry, looked up): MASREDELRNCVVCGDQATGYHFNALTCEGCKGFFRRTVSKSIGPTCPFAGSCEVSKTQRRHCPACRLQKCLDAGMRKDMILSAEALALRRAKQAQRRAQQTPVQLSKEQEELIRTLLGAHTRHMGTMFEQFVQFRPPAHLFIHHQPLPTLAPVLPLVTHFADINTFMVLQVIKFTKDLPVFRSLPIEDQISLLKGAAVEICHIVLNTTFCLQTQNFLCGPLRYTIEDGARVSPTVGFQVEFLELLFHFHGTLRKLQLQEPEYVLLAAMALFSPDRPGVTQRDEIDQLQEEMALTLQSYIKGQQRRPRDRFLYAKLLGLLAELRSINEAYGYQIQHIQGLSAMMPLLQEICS
Chain of Luciferin 4-monooxygenase (Photinus pyralis) (P08659 whole entry, looked up): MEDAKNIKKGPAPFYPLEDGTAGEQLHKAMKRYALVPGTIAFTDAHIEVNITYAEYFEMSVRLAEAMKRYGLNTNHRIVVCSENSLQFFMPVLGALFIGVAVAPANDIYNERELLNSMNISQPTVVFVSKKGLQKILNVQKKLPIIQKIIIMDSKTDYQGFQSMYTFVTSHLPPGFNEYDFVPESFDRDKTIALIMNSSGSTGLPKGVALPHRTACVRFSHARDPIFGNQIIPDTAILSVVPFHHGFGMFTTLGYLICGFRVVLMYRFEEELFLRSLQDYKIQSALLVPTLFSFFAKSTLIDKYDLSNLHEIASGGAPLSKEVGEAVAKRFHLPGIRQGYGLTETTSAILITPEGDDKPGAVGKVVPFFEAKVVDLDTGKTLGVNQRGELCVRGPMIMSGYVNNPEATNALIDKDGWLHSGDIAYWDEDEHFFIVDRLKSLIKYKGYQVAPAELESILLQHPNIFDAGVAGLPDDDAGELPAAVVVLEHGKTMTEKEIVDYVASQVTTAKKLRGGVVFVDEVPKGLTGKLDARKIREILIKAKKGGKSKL

With `Cc1cccc2cccnc12`, the Potency entry in assay [1], in assay [2], in assay [3], in assay [4], in [5] and in assay [6] was “inactive” each time. In addition, the Potency result in assay [7], in [8], in assay [9], in assay [10], in [11] and in [12] was “inactive” each time. In addition, the Potency entry in assay [13], in assay [14], in assay [15], in assay [17], in assay [18] and in [19] was “inactive” each time. Besides, the activity change, positive = activation in assay [16] (at 92.4 µM (top of the series)) is 0.0767% (inactive).
As for `O=C(O)c1cc(=O)c2ccccc2o1`, the Potency result in assay [1], in [2], in assay [3], in assay [4], in assay [5] and in [6] was “inactive” in each case. Moreover, the Potency entry in [7], in [8], in assay [9], in assay [10], in assay [11] and in assay [12] was “inactive” each time. Besides, the Potency result in [13], in assay [14], in assay [15], in assay [17], in assay [18] and in assay [20] was “inactive” throughout. In assay [19], the Potency entry was “inactive”. The activity change, positive = activation in assay [16] (at 42.5 µM (top of the series)) was -3.87% (inactive).
Regarding `CCCCCCCCCCCCCC[N+](C)(C)C`, the Potency in [1] was 29.6 µM (active) and 15.3 µM (active); in assay [2] it was 68.6 µM (active); in assay [3] it was 23.5 µM (active); in assay [4] it was 13.2 µM (active) and 27.3 µM (active); in [5] it was 59.1 µM (active) and inactive; in [7], 23.5 µM (active) and 54.4 µM (active) and inactive. For the same molecule, the Potency in assay [11] was 42.2 µM (active); in assay [14], 38.8 µM (active) and 50.4 µM (active); in assay [15] it was 2.64 µM (active) and 4.32 µM (active) and 8.41 µM (active); in [17], 11.9 µM (active) and 21.8 µM (active) and 23.9 µM (active); in assay [18], 9.44 µM (active) and 12.3 µM (active) and 2.13 µM (active). Further, the Potency entry in assay [6], in assay [9], in [12] and in [20] was “inactive” in each case. Moreover, the activity change, positive = activation was -50% (inactive) in assay [16] (at 42.5 µM (top of the series)); -78.5% (inactive) and -74.4% (inactive) in assay [16] (at 92.4 µM (top of the series)).
Take `Cc1ccc(C(=O)O)cc1`: the Potency result in [1], in assay [2], in [3], in assay [4], in assay [5] and in assay [6] was “inactive” in each case. Besides, the Potency entry in assay [7], in assay [8], in assay [9], in assay [10], in [11] and in assay [12] was “inactive” each time. Besides, the Potency result in assay [13], in assay [14], in [15], in [17], in assay [18] and in assay [20] was “inactive” each time. Further, the Potency result in assay [19] is “inactive”. In assay [16] (at 92.4 µM (top of the series)), the activity change, positive = activation is -0.305% (inactive).
`Clc1sc(Cl)c(Cl)c1Cl`: the Potency result in assay [1], in assay [2], in assay [3], in assay [4], in [5] and in assay [6] was “inactive” in each case. Besides, the Potency result in assay [7], in assay [8], in assay [9], in assay [10], in assay [12] and in [13] was “inactive” each time. Further, the Potency entry in [14], in assay [15], in assay [17], in assay [18], in [20] and in assay [19] was “inactive” throughout. The activity change, positive = activation in assay [16] (at 92.4 µM (top of the series)) is 4.94% (inactive).
As for `CCN1C(=O)c2ccccc2C1Nc1ccc(OCCN2CCCCC2)cc1` (centres undefined), the Potency result in assay [1], in assay [2], in assay [3], in assay [4], in assay [5] and in [6] was “inactive” throughout. Also, the Potency result in assay [7], in assay [10], in assay [11], in assay [12], in assay [13] and in [14] was “inactive” in each case. Moreover, the Potency result in assay [17] and in assay [20] was “inactive” throughout. The Potency in [18] was 5.35 µM (active).
Take `CCCCCCC1CCCC(=O)O1` (centres undefined): the Potency result in [1], in [2], in [3], in [4], in [5] and in assay [6] was “inactive” each time. Also, the Potency entry in assay [7], in [8], in [9], in [10], in assay [11] and in assay [12] was “inactive” throughout. Also, the Potency entry in assay [13], in assay [14], in [15], in assay [17], in [18] and in [19] was “inactive” in each case. In addition, the activity change, positive = activation in assay [16] (at 92.4 µM (top of the series)) was 0.936% (inactive).
